From PubChem BioAssay come the findings set out here.

SMILES strings stand for the structures. Several values for one entry are separate records, joined by “and”; a condition that tells them apart may be missing. Equal values may be shown once. Values without a mark were called inactive. No rule for the calls is given here.

The target of the assay is Pantothenate synthetase (Mycobacterium tuberculosis (strain ATCC 25618 / H37Rv)) (UniProt P9WIL5). The assay is described as follows: Coupled enzyme confirmation of inhibitors against recombinant Mtb PanC (AID 375).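 Also: 0% = full reaction with vehicle and 100% = no enzyme background.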 The following applies: coupled enzyme assay; at 10 µM, active compounds read high.
Sequence of Pantothenate synthetase (Mycobacterium tuberculosis (strain ATCC 25618 / H37Rv)) (P9WIL5 whole entry, looked up): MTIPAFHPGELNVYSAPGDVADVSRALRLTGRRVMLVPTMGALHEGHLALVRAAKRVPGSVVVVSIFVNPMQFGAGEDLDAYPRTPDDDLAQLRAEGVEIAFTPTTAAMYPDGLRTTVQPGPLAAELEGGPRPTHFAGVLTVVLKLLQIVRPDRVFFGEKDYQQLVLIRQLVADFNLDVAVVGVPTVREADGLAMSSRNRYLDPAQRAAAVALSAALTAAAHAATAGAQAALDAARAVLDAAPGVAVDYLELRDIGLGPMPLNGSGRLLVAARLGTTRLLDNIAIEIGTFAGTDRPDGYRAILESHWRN
`O=C(OCn1nnc2ccccc2c1=O)c1cc2ccccc2o1`: the inhibition was 2%.

Consider `C/C(Nc1cccc(F)c1)=C(/C#N)C(N)=O`, for which the inhibition was 3%.

For the compound `CN1CCc2c(sc3c2c(=O)n(-c2ccccc2)c2nnc(SCc4ccc(F)cc4)n32)C1`, the inhibition was 0%. The figure for `O=C(NCCc1c[nH]c2ccccc12)c1ccc(S(=O)(=O)NCc2ccco2)cc1` is 0%.

Consider `C=CC(O)(C#CCN(CC)CC)c1ccccc1` (stereo not drawn), for which the inhibition was 3%. With `COc1cccc(NC(=O)N[C@@H](Cc2ccccc2)C(=O)O)c1`, the inhibition was 0%. The figure for `COc1ccc(NC(=O)C(C)NS(=O)(=O)c2ccccc2)cc1Cl` (stereo not drawn) is 10%; for `COc1cc(NS(=O)(=O)c2ccc(Br)s2)cc(OC)c1` it is 0%.

`CCCCN(CC)CCCNC(=O)c1cc2c(=O)n(C)c3ccccc3c2n1C`: the inhibition was 0%. The figure for `CC(C)CCNC(=O)NC(=O)CSc1nnc(-c2ccccc2Br)o1` is 1%; for `C[C@]12CCC(=O)C=C1CC[C@@H]1[C@@H]2[C@@H](O)C[C@@]2(C)[C@H]1CC[C@]2(O)C(=O)COC(=O)CCC(=O)O` it is 0% and 2%; for `CCOC(=O)c1cc2ccc(OC)c(OC)c2c(=O)s1` it is 0%.

Turning to `C=CCOc1ccc(C2C(C(=O)c3ccco3)=C(O)C(=O)N2Cc2cccnc2)cc1` (stereo not drawn), the inhibition was 0%.

As to `O=C(Nc1ccc(Br)c2cccnc12)c1ccc(Cn2cc(Cl)cn2)o1`, the inhibition was 1%. The figure for `O=C(NCC1CCCO1)C1c2ccccc2C(=O)N1C1CCCCCC1` (stereo not drawn) is 0%; for `CCOC(=O)N1CCC(c2cc(=O)n3[nH]cc(C(=O)OC)c3n2)CC1` it is 0%; for `O=C(NCc1ccco1)c1cccn2c(=O)c3sccc3nc12` it is 4%. The figure for `Cc1ccc2nc(C(F)(F)F)c(C#N)c(N)c2c1` is 7%; for `Cn1c2c(c(=O)n(C)c1=O)CN(CCCN1CCOCC1)CN2` it is 0%. As to `Cc1ccc(NC(=O)c2ccco2)c(NC(=O)CN2C(=O)c3ccccc3C2=O)c1`, the inhibition was 7%. The figure for `Cc1cccc(N2CCN(C(=O)CCn3c(=S)[nH]c4cc5c(cc4c3=O)OCO5)CC2C)c1` (stereo not drawn) is 9%; for `C=CCn1c(SCC(=O)c2cc(C)n(C(C)COC)c2C)nc2sc(C)c(C)c2c1=O` (stereo not drawn) it is 4%; for `COc1ccc(OC)c(NC(=O)C23CCC(C)(C(=O)C2)C3(C)C)c1` (stereo not drawn) it is 3%.

Usually inhibition stands for how much of the control response was suppressed.
